From the supplement of paper PMC4466140

Experiments:
Test in all cases: SPOT peptide array binding signal intensity (averaged, normalized) (arbitrary units (background-subtracted, floor 0; scale differs between SH3 domains)); higher = stronger binding of the SH3 domain to the peptide
AgAbp1 = molecular target: AgAbp1
In short: (§1)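 E. coli BL21(DE3) was used to express GST-fused SH3 domains from four yeast species, which were then purified on glutathione Sepharose. These were incubated at 10 μg/ml in TBS-based blocking buffer overnight at 4°C on cellulose membranes carrying synthetic 15-mer peptides, in which cysteines were replaced by serines. Binding signal is the replicate average of normalized, background-subtracted spot intensity, in arbitrary units that differ between domains.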

AgBbc1 = molecular target: AgBbc1
In short: as §1

AgBem1-D1 = molecular target: AgBem1-D1
In short: as §1

AgBzz1-D1 = molecular target: AgBzz1-D1
In short: as §1

AgBzz1-D2 = molecular target: AgBzz1-D2
In short: as §1

AgCyk3 = molecular target: AgCyk3
In short: as §1

AgFus1 = molecular target: AgFus1
In short: as §1

AgHof1 = molecular target: AgHof1
In short: as §1

AgHse1 = molecular target: AgHse1
In short: as §1

AgLsb1 = molecular target: AgLsb1
In short: as §1

AgLsb4 = molecular target: AgLsb4
In short: as §1

AgMyo5 = molecular target: AgMyo5
In short: as §1

AgNbp2 = molecular target: AgNbp2
In short: as §1

AgRvs167 = molecular target: AgRvs167
In short: as §1

AgSho1 = molecular target: AgSho1
In short: as §1

AgSla1-D1-D2 = molecular target: AgSla1-D1-D2
In short: as §1

AgSla1-D3 = molecular target: AgSla1-D3
In short: as §1

CaAbp1-D1 = molecular target: CaAbp1-D1
In short: as §1

CaAbp1-D2 = molecular target: CaAbp1-D2
In short: as §1

CaBbc1 = molecular target: CaBbc1
In short: as §1

CaBem1-D1 = molecular target: CaBem1-D1
In short: as §1

CaBzz1-D1 = molecular target: CaBzz1-D1
In short: as §1

CaBzz1-D2 = molecular target: CaBzz1-D2
In short: as §1

CaCyk3 = molecular target: CaCyk3
In short: as §1

CaFus1 = molecular target: CaFus1
In short: as §1

CaHof1 = molecular target: CaHof1
In short: as §1

CaHse1 = molecular target: CaHse1
In short: as §1

CaLsb1 = molecular target: CaLsb1
In short: as §1

CaLsb4 = molecular target: CaLsb4
In short: as §1

CaMyo5 = molecular target: CaMyo5
In short: as §1

CaNbp2 = molecular target: CaNbp2
In short: as §1

CaRvs167 = molecular target: CaRvs167
In short: as §1

CaRvs167-3 = molecular target: CaRvs167-3
In short: as §1

CaSho1 = molecular target: CaSho1
In short: as §1

CaSla1-D1-D2 = molecular target: CaSla1-D1-D2
In short: as §1

CaSla1-D3 = molecular target: CaSla1-D3
In short: as §1

ScAbp1 = molecular target: ScAbp1
In short: as §1

ScBbc1 = molecular target: ScBbc1
In short: as §1

ScBem1-D1 = molecular target: ScBem1-D1
In short: as §1

ScBzz1-D1 = molecular target: ScBzz1-D1
In short: as §1

ScBzz1-D2 = molecular target: ScBzz1-D2
In short: as §1

ScCyk3 = molecular target: ScCyk3
In short: as §1

ScFus1 = molecular target: ScFus1
In short: as §1

ScHof1 = molecular target: ScHof1
In short: as §1

ScHse1 = molecular target: ScHse1
In short: as §1

ScLsb1 = molecular target: ScLsb1
In short: as §1

ScLsb2 = molecular target: ScLsb2
In short: as §1

ScLsb3 = molecular target: ScLsb3
In short: as §1

ScLsb4 = molecular target: ScLsb4
In short: as §1

ScMyo3 = molecular target: ScMyo3
In short: as §1

ScMyo5 = molecular target: ScMyo5
In short: as §1

ScNbp2 = molecular target: ScNbp2
In short: as §1

ScPex13 = molecular target: ScPex13
In short: as §1

ScRvs167 = molecular target: ScRvs167
In short: as §1

ScSho1 = molecular target: ScSho1
In short: as §1

ScSla1-D1-D2 = molecular target: ScSla1-D1-D2
In short: as §1

ScSla1-D3 = molecular target: ScSla1-D3
In short: as §1

SpAbp1-D1 = molecular target: SpAbp1-D1
In short: as §1

SpBbc1 = molecular target: SpBbc1
In short: as §1

SpBzz1-D1 = molecular target: SpBzz1-D1
In short: as §1

SpBzz1-D2 = molecular target: SpBzz1-D2
In short: as §1

SpCyk3 = molecular target: SpCyk3
In short: as §1

SpHof1 = molecular target: SpHof1
In short: as §1

SpHof1-2 = molecular target: SpHof1-2
In short: as §1

SpHof1-3 = molecular target: SpHof1-3
In short: as §1

SpHse1 = molecular target: SpHse1
In short: as §1

SpLsb1 = molecular target: SpLsb1
In short: as §1

SpLsb4 = molecular target: SpLsb4
In short: as §1

SpMyo1 = molecular target: SpMyo1
In short: as §1

SpNbp2 = molecular target: SpNbp2
In short: as §1

SpPex13 = molecular target: SpPex13
In short: as §1

SpRvs167 = molecular target: SpRvs167
In short: as §1

SpSla1-D1-D2 = molecular target: SpSla1-D1-D2
In short: as §1

SpSla1-D3 = molecular target: SpSla1-D3
In short: as §1

B1: unnamed (peptide)
chain: RKNRAPPQRPRFNRE
- SPOT peptide array binding signal intensity (AgAbp1): 777
- SPOT peptide array binding signal intensity (AgBbc1): 536
- SPOT peptide array binding signal intensity (AgBem1-D1): 379
- SPOT peptide array binding signal intensity (AgBzz1-D1): 248
- SPOT peptide array binding signal intensity (AgBzz1-D2): 220
- SPOT peptide array binding signal intensity (AgCyk3): 7
- SPOT peptide array binding signal intensity (AgFus1): 404
- SPOT peptide array binding signal intensity (AgHof1): 117
- SPOT peptide array binding signal intensity (AgHse1): 469
- SPOT peptide array binding signal intensity (AgLsb1): 267
- SPOT peptide array binding signal intensity (AgLsb4): 71
- SPOT peptide array binding signal intensity (AgMyo5): 2.5
- SPOT peptide array binding signal intensity (AgNbp2): 1890
- SPOT peptide array binding signal intensity (AgRvs167): 8.33
- SPOT peptide array binding signal intensity (AgSho1): 47.5
- SPOT peptide array binding signal intensity (AgSla1-D1-D2): 320
- SPOT peptide array binding signal intensity (AgSla1-D3): 39.2
- SPOT peptide array binding signal intensity (CaAbp1-D1): 976
- SPOT peptide array binding signal intensity (CaAbp1-D2): 788
- SPOT peptide array binding signal intensity (CaBbc1): 945
- SPOT peptide array binding signal intensity (CaBem1-D1): 39
- SPOT peptide array binding signal intensity (CaBzz1-D1): 2100
- SPOT peptide array binding signal intensity (CaBzz1-D2): 1120
- SPOT peptide array binding signal intensity (CaCyk3): 642
- SPOT peptide array binding signal intensity (CaFus1): 706
- SPOT peptide array binding signal intensity (CaHof1): 0.5
- SPOT peptide array binding signal intensity (CaHse1): 89.8
- SPOT peptide array binding signal intensity (CaLsb1): 7
- SPOT peptide array binding signal intensity (CaLsb4): 646
- SPOT peptide array binding signal intensity (CaMyo5): 9.25
- SPOT peptide array binding signal intensity (CaNbp2): 1020
- SPOT peptide array binding signal intensity (CaRvs167): 26.5
- SPOT peptide array binding signal intensity (CaRvs167-3): 28.5
- SPOT peptide array binding signal intensity (CaSho1): 117
- SPOT peptide array binding signal intensity (CaSla1-D1-D2): 752
- SPOT peptide array binding signal intensity (CaSla1-D3): 15
- SPOT peptide array binding signal intensity (ScAbp1): 369
- SPOT peptide array binding signal intensity (ScBbc1): 290
- SPOT peptide array binding signal intensity (ScBem1-D1): 112
- SPOT peptide array binding signal intensity (ScBzz1-D1): 46
- SPOT peptide array binding signal intensity (ScBzz1-D2): 26
- SPOT peptide array binding signal intensity (ScCyk3): 88
- SPOT peptide array binding signal intensity (ScFus1): 209
- SPOT peptide array binding signal intensity (ScHof1): 2.5
- SPOT peptide array binding signal intensity (ScHse1): 761
- SPOT peptide array binding signal intensity (ScLsb1): 162
- SPOT peptide array binding signal intensity (ScLsb2): 196
- SPOT peptide array binding signal intensity (ScLsb3): 622
- SPOT peptide array binding signal intensity (ScLsb4): 34.5
- SPOT peptide array binding signal intensity (ScMyo3): 8.5
- SPOT peptide array binding signal intensity (ScMyo5): 10
- SPOT peptide array binding signal intensity (ScNbp2): 4060
- SPOT peptide array binding signal intensity (ScPex13): 128
- SPOT peptide array binding signal intensity (ScRvs167): 192
- SPOT peptide array binding signal intensity (ScSho1): 979
- SPOT peptide array binding signal intensity (ScSla1-D1-D2): 1390
- SPOT peptide array binding signal intensity (ScSla1-D3): 30.2
- SPOT peptide array binding signal intensity (SpAbp1-D1): 634
- SPOT peptide array binding signal intensity (SpBbc1): 25.5
- SPOT peptide array binding signal intensity (SpBzz1-D1): 707
- SPOT peptide array binding signal intensity (SpBzz1-D2): 23
- SPOT peptide array binding signal intensity (SpCyk3): 9.5
- SPOT peptide array binding signal intensity (SpHof1): 200
- SPOT peptide array binding signal intensity (SpHof1-2): 13.5
- SPOT peptide array binding signal intensity (SpHof1-3): 286
- SPOT peptide array binding signal intensity (SpHse1): 253
- SPOT peptide array binding signal intensity (SpLsb1): 190
- SPOT peptide array binding signal intensity (SpLsb4): 707
- SPOT peptide array binding signal intensity (SpMyo1): 14
- SPOT peptide array binding signal intensity (SpNbp2): 307
- SPOT peptide array binding signal intensity (SpPex13): 32
- SPOT peptide array binding signal intensity (SpRvs167): 67.8
- SPOT peptide array binding signal intensity (SpSla1-D1-D2): 48
- SPOT peptide array binding signal intensity (SpSla1-D3): 7
